FBA Mtb inh – inhibits M. tuberculosis FBA enzyme | inhibition, % at 1 µM | AID 588726 | actives 2.3% (n = 360,000) | purified M. tuberculosis FBA, fluorescence read-out | P9WQA3; in the data active = inhibition above about 27%;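 note: 0% = vehicle and 100% = reference inhibitor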
Target sequence (P9WQA3 whole entry, looked up): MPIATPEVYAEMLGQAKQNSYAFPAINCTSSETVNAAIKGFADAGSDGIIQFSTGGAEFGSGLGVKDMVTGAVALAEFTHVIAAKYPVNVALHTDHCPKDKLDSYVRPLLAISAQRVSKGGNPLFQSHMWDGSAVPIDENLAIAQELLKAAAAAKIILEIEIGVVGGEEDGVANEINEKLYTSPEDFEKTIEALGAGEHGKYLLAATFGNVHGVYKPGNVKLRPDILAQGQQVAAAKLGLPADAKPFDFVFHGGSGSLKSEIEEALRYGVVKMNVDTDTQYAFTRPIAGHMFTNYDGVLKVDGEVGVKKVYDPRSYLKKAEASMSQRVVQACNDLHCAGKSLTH
PrP 5UTR inh – suppresses PrP 5' UTR mRNA reporter expression. cell-based PrP 5' UTR mRNA reporter, plate reader. AID 488862. actives 0.35% (n = 340,000). inhibition, % (test concentration not listed); in the data active = inhibition above about 52%; note: 0 = median of the neutral control wells
Y pestis TopoI – blocks Yersinia pestis topoisomerase I activity. Y. pestis Topo-I cleavage product accumulation, plate reader. activity, % at 10 µM. actives 0.064% (n = 360,000). AID 504884; in the data active = activity above about 50%, passing the limit was not always enough
Mtb hypoxia rep – reduces hypoxia-regulated biosensor signal in M. tuberculosis; M. tuberculosis hypoxia-regulated fluorescent reporter, fluorescence; fluorescence inhibition, % (concentration not given with the values); actives 0.1% (n = 300,000); AID 1159583; in the data active = fluorescence inhibition mostly above about 23%, no sharp cut-off; inactive = mostly below about 17%
PrPC TRFRET – reduces human prion protein on the cell surface; actives 0.43% (n = 370,000); inhibition, % at 13.8 µM; cell surface PrPC, TR-FRET read-out; in the data active = inhibition above about 24%; note: 0% = median of the test wells and 100% = reference compound wells
GDH-TPI counter – GDH-TPI coupled enzyme inhibition counter-screen; GDH-TPI coupled enzyme counterscreen, NADH absorbance; inhibition, % at 4.8 µM; actives 1.2% (n = 360,000); AID 588335; in the data active = inhibition above about 30%;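 note: 0% = DMSO wells and 100% = wells lacking the enzyme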
An asterisk follows results filed as active; . = no result shown; + = active, no number. Only some compounds are listed: those with a hit (about 3.8% of all), similar ones and a draw of the others.

SMILES | FBA Mtb inh | PrP 5UTR inh | Y pestis TopoI | Mtb hypoxia rep | PrPC TRFRET | GDH-TPI counter
O=c1[nH]c(SCc2ccccc2F)nc2ccccc12 | 0.8 | -26.1 | 2.9 | 4.5 | 2.7 | 1.6
COc1cccc(/C=N/NC(=O)c2[nH]c(C)c(C(=O)N/N=C/c3cccc(OC)c3)c2C)c1 | -5.3 | -17.6 | -4.3 | . | -1.3 | 41.9*
COc1ccc2c(C)cc(=S)[nH]c2c1 | 5.4 | -5.6 | -12.2 | 0.1 | -16.3 | 6.1
CC(=O)Nc1ccc(C=NNC(=O)c2ccc(NS(=O)(=O)c3cccs3)cc2)cc1 | 1.9 | -2.6 | -9.9 | 7.2 | 3.6 | 59.5*
O=C1CS/C(=N/N=C/c2ccncc2)N1 | -3.3 | . | 1.4 | . | 2.8 | 29.5
CCC(=O)Nc1ccc2oc(-c3cccnc3)nc2c1 | 171.9* | -18.6 | -4.9 | -10.8 | -0.2 | 24.7
CCOC(=O)c1cccc(NC(=O)CCc2nnc3ccc(N4CCCCC4)nn23)c1 | + | -6.4 | 24.0 | 11.2 | 2.1 | 11.2
COc1ccc(C=Nn2cncn2)cc1Cn1nc(C)c([N+](=O)[O-])c1C | . | . | . | -3.9 | . | .
CCOC(=O)C1C2COc3ccc(C)cc3C2N2C(=O)c3ccccc3NC(=O)[C@@]12C (stereo partly drawn) | . | . | . | 3.7 | . | .
C#CCCOC(=O)N1C2=NC(C(=O)OC)=C(C(=O)OC)C3N(Cc4ccccc4)c4ccccc4[C@]23CC1C(=O)OC (stereo partly drawn) | . | . | . | -7.2 | . | .
COc1ccc(/C=N/NC(=O)c2ccc(C)nc2)cc1O | 0.7 | 0.6 | -0.1 | . | -7.3 | 32.6*
COc1ccc2cc(C3=CCCCC3)ncc2c1 | 26.9* | -35.8 | -8.3 | 3.4 | -5.1 | 7.9
CCCOc1ccc(C2C(C(=O)OC)=CN(CCOC)C=C2C(=O)OC)cc1 | + | -15.5 | 9.9 | -7.3 | 0.2 | -3.1
COCc1c(C(=O)N/N=C/c2c[nH]c3ccccc23)nnn1-c1nonc1N | 1.9 | 0.8 | -17.7 | . | -3.4 | 43.6*
COC(=O)c1ccc2c(c1)C(C)(C)C(/C=C/c1ccccc1O)=[N+]2C | 15.1 | -33.1 | -23.4 | 3.5 | 4.1 | 4.3
COc1ccc(C=NOCC(=O)NC(c2ccccc2)c2ccccc2)c(OC)c1 | . | . | . | 5.3 | . | .
CCCCCCCCC(=O)NN=Cc1cccc(Br)c1 | . | . | . | 2.0 | . | .
COc1cc(/C=N/NC(=O)c2cnccn2)ccc1O | -3.5 | 5.6 | -8.9 | . | -8.9 | 34.5*
COc1ccc2[nH]c3c(=O)n(CCc4ccccc4)cnc3c2c1 | 94.7* | -12.4 | 9.6 | 12.1 | 4.7 | 14.2
CC12CN3CCN(CC(C3)/C1=N\N=C1/C3CN4CCN(C3)CC1(C)C4)C2 | 113.3* | -7.7 | -1.4 | . | 1.5 | 5.8
C#Cc1ccc(C2C=C(C(=O)N3CCN(Cc4ccc5c(c4)OCO5)CC3)OC(OCC)C2CCCO)cc1 (stereo not drawn) | . | . | . | 0.9 | . | .
O=C1OCCN1C(=O)[C@H]1[C@H](c2ccc([N+](=O)[O-])cc2)C(c2cccc(Cl)c2)=NN1c1ccc(Br)cc1 | -4.2 | -28.0 | -9.3 | 1.9 | 6.1 | 10.9
COc1ccc(/C=C/C(=O)Nc2cccc(S(=O)(=O)NC3=NCCCCC3)c2)cc1OC | 6.3 | -15.0 | 20.7 | -4.1 | -6.2 | 35.0*
O=C(NCCOc1ccc(Cl)cc1)c1ccc2ccccc2n1 | -2.3 | -42.9 | 37.7 | 3.1 | -5.1 | 0.6
O=C1C2C3C=CC(C4CC34)C2C(=O)N1/N=C/c1ccc(-c2ccc(F)cc2[N+](=O)[O-])o1 (stereo not drawn) | -4.7 | -10.8 | -2.1 | . | -12.2 | 32.4*
SMILES | FBA Mtb inh | PrP 5UTR inh | Y pestis TopoI | Mtb hypoxia rep | PrPC TRFRET | GDH-TPI counter
CNC(=O)c1sc(-c2cccnc2)nc1C | 1.0 | -14.9 | 15.0 | 2.2 | -10.1 | 6.8
Cc1ccc(-c2nc3c(=O)n(-c4ccccc4)c4c(c(=O)n(C)c(=O)n4C)c3o2)cc1 | 2.5 | -3.6 | 0.9 | 8.0 | 5.5 | 0.0
CC=CC(=O)Nc1cccc(C2=NOC3(C2)CC(C(N)=O)N(C(=O)CCCCC)C3)c1 (stereo not drawn) | . | . | . | 4.4 | . | .
COC1=C/C(=C/c2c(O)c(C#N)c3ccccn23)C=CC1=O | 7.6 | 1.5 | -5.5 | . | -5.2 | 44.2*
COc1ccc(C2CC(c3ccccc3)=NN2c2ccc(C(N)=O)cc2)cc1 (stereo not drawn) | + | -14.3 | -17.8 | 9.7 | 6.8 | 15.4
O=C(N/N=C/C(Cl)=C/c1ccc([N+](=O)[O-])cc1)C(=O)Nc1cccc(C(=O)O)c1 | -1.8 | -12.5 | -10.1 | . | -8.0 | 37.1*
N#CC(=NNc1ccc([N+](=O)[O-])cc1)C(=N)N1CCCCC1 | . | . | . | 42.0* | . | .
O=C(Cc1cccs1)NN=CC=Cc1ccccc1[N+](=O)[O-] | . | . | . | 11.3 | . | .
O=c1[nH]c(=O)n(Cc2ccc(F)cc2)c(O)c1C=NCCCn1ccnc1 | 4.8 | -14.6 | 0.3 | 2.9 | 0.0 | -5.7
O=C(O)COc1ccccc1/C=C1\SC(=S)N(NC(=O)c2ccccc2O)C1=O | -2.7 | -27.9 | -0.9 | 1.6 | -7.0 | 32.6*
CC1=CN2C(=NC(=O)CC2(C)C(=O)N(CC(=O)NC2CCCC2)Cc2ccccc2)C=C1 (stereo not drawn) | 124.0* | 4.4 | -4.0 | -0.1 | 8.5 | -2.3
CCC[C@@H]1C[C@@H](C(=O)NC(C(C)Cl)[C@H]2O[C@H](SC)[C@H](O)[C@@H](O)[C@H]2O)N(C)C1 (stereo partly drawn) | 4.5 | -6.9 | -10.7 | . | 2.4 | 9.8
O=C(c1cnc2ccccc2n1)N1CCN(c2ccc(C(F)(F)F)cn2)CC1 | -3.6 | -18.9 | -6.0 | 3.8 | -2.7 | 30.6*
O=C(COc1ccccc1C(=O)N/N=C\c1ccc(O)c(O)c1)N/N=C/c1ccc(O)c(O)c1 | 0.5 | -20.2 | -3.4 | . | . | 56.4*
CCCc1c(C(=O)NN=Cc2cccs2)nnn1-c1nonc1N | . | . | . | -3.9 | . | .
Cc1ccc(-c2[nH]ncc2C=Nn2c(C)nc3ccccc3c2=O)cc1 | . | . | . | 3.2 | . | .
Cc1ccc(C=NOC(=O)c2c(C)noc2-c2snnc2C)cc1 | . | . | . | -1.3 | . | .
CCOc1ccc2nc(N=Cc3nc(-c4ccccc4)oc3O)sc2c1 | . | . | . | 13.7 | . | .
COc1ccc2[nH]c3c(NCCCN4CCCC4=O)ncnc3c2c1 | 152.0* | -32.0 | -10.9 | 9.2 | 1.9 | 18.2
COc1cc(/C=N\NC(=O)c2ccc(Cn3nc([N+](=O)[O-])c(Cl)c3C)o2)ccc1O | 5.0 | 4.2 | -0.6 | . | -17.1 | 40.3*
CCOc1ccccc1N1CCN(CC=Cc2ccc(N(C)C)cc2)CC1 | . | . | . | -2.4 | . | .
NC(=O)C1CCOc2c(I)cc([N+](=O)[O-])cc2C(=O)NC(CO)C(=O)NCC(=O)N1 (stereo not drawn) | . | . | . | 12.7 | . | .
CC1CC(C)CN(C(=O)c2ccc3c(c2)N(Cc2ccccc2)CCS3)C1 (stereo not drawn) | 10.0 | -4.6 | 33.5 | . | . | 7.9
COc1cc(OC)c2c(C)c(Cl)c(=O)oc2c1 | 123.6* | 0.2 | 2.7 | . | -35.3 | 16.4
COC(=O)c1ccc(C=NOCC(=O)NCc2ccc(F)cc2)cc1 | . | . | . | 4.0 | . | .
CCOc1ccc(/C=N/NC(=S)Nc2c(C)cccc2C)cc1 | 2.4 | -11.5 | 8.7 | . | 16.6 | 31.9*
c1ccc(CC2CNCCN2CC2CCCCC2)cc1 (stereo not drawn) | . | . | . | 15.1 | . | .
COc1ccc(C=NNC(=O)Cn2nc(C)c([N+](=O)[O-])c2C)cc1 | . | . | . | 4.7 | . | .
